# Assay results as given in the OligoGym collection.
# Target: ARIH1
# Assay: pooled miR-30 sensor sort-seq; sequence = guide strand
# Details: shRNA
# Also: reference of the scale not given here.
row,Sequence,sensor-assay potency score (higher = more potent)
1,TTGGACTTTAACAACATGGTGG,0.0155
2,TTACAGTAGAACAGGTACCTCT,-0.0917
3,TTAACAGTCGATTGCACTCTAC,-0.996
4,TTAACCACTTACATTTAACAGG,-0.703
5,TTGTCTTGTACTTTCTGCTTTA,-0.218
6,TTAGGGTAGTTCAAGTAGCAGA,-0.412
7,TAGCGGTTACAGTTGTACCAGG,-0.854
8,TTTAACAGTCGATTGCACTCTA,0.745

# Target: ARL3
# Assay: as above
# Details: shRNA
row,Sequence,sensor-assay potency score (higher = more potent)
1,TTTTGATGTTGAAACCCTGTGT,0.456
2,TTCAGAAGAGTGGTCTTGCCAG,-0.492
3,TTGTACACTTTTGATGTTGAAA,-1.03
4,TTTGATGTTGAAACCCTGTGTA,0.537
5,TTGACATTTTTGCAGACCCAGT,-1.64
6,AACCTTGTGATTGTACACTTTT,-0.441
7,TACATATATAAGAATATCGGTA,-0.522
8,TAATTCTTCCAGTATGGTCTGA,0.485
9,TTCAGTTTAAAACCTTGTGATT,-1.5
10,TTTTCAAAATAATTCTTCCAGT,-0.927
11,ATACATTCAGTTTAAAACCTTG,-0.514
12,TTTTTCTGTCTGCACTGTCGAT,-0.887
13,TTTTCTGTCTGCACTGTCGATT,-0.243
14,TTGATGTTGAAACCCTGTGTAG,-0.924
15,TGATTGTACACTTTTGATGTTG,-0.736
16,TCTGGTGCACTTTTCAACTTGC,0.321
17,TTGTGATTGTACACTTTTGATG,-1.36
18,TTAGTTTTTCTTCCTCCAGTAA,-0.387
19,AATCTTTTTCTGTCTGCACTGT,-0.19
20,TTACATATATAAGAATATCGGT,-0.321
21,TAAGAATATCGGTATTTTCAAA,-1.26
22,TTCAGATGCAAGCTGCTTCAGA,-0.224
23,AATTCTTCCAGTATGGTCTGAT,0.17

# Target: ARL4D
# Assay: as above
# Details: shRNA
row,Sequence,sensor-assay potency score (higher = more potent)
1,TCCACCACAAACACTAGACCGT,-0.55
2,TAGACCGTCTGTCCGGCGGGTA,-1.34
3,TTCTCGGTGTTGAAGCCTTTGG,-1.06
4,TACGTCTCCACAGTCCTGCAGC,-0.421
5,TCGGTGTTGAAGCCTTTGGTGG,-1.59
6,AACACTAGACCGTCTGTCCGGC,-0.396
7,AAGAGCGCCACAGTGGTCGCAG,-0.161
8,TGGACAAACTCCTTGAACTTGA,-0.891
9,AGACCGTCCACAGCGCTGCAGC,-1.79
